Results published in PMC4336329 (PLoS ONE, 2015).
In all, about 310,000 compounds went through this assay and about 14,000 (4.5%) showed an effect of 50% or more. Effects have a minus sign here. The list comes from a sample in which strong results are over-represented; it also holds similar structures and randomly drawn compounds.

molecular target: human ether-à-go-go-related gene (hERG) potassium channel (human, UniProt Q12809); assay: primary screen, population patch clamp on CHO cells stably expressing hERG; higher = less effect of the substance
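Also: peak tail current of the secondary pulse compared with the same well before compound.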

Sequence of human ether-à-go-go-related gene (hERG) potassium channel (Q12809 whole entry, looked up): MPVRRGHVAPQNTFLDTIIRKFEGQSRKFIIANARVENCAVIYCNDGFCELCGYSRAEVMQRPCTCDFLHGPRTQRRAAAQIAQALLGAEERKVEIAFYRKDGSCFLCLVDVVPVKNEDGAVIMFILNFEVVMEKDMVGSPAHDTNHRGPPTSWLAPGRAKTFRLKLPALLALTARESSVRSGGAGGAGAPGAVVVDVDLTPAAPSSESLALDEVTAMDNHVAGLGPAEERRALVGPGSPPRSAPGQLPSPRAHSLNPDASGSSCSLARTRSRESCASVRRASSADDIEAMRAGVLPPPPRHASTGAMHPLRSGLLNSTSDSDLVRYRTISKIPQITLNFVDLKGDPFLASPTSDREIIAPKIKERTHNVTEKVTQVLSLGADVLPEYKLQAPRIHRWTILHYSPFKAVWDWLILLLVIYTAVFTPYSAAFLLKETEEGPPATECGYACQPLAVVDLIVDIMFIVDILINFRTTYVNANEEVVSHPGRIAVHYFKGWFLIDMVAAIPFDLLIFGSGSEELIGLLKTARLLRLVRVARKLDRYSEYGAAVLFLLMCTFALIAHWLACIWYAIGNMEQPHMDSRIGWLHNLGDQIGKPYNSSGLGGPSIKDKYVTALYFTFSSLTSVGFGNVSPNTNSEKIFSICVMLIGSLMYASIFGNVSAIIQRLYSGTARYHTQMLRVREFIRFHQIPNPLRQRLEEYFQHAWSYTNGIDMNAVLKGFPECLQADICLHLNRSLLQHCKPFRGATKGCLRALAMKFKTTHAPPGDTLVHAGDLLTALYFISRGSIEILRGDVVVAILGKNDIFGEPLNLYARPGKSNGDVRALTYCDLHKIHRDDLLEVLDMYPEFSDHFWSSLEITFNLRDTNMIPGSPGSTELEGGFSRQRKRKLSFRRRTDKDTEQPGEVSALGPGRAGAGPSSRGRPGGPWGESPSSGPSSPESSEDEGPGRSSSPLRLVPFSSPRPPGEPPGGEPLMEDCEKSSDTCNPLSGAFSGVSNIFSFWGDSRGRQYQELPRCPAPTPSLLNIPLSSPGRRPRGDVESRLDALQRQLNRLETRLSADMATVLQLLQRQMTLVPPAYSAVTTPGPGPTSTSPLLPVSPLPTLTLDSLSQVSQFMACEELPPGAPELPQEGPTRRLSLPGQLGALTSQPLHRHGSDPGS

| Structure (SMILES) | hERG current change (%, negative = inhibition) at 10uM |
| --- | --- |
| CCOC(=O)c1sc(NC(=O)COC(=O)CNC(=O)c2ccco2)c(C(=O)OCC)c1C | 4.08% |
| Nc1ccccc1-c1nnc(SCc2ccccc2Cl)[nH]c1=O | -0.313% |
| CCOc1cc(C#N)ccc1OCC(=O)N1CCN(C(=O)c2cccs2)CC1 | -67.7% |
| Cl.O=c1c(-c2ccccc2)coc2c(CN3CCCCC3)c(O)ccc12 | 14.6% |
| COc1ccc(S(=O)(=O)n2cnc3ccccc32)cc1.Cl | 13.4% |
| CC1CCCN(CCCNC(=O)c2nn(C)c3c2CS(=O)(=O)c2ccccc2-3)C1 (stereo not drawn) | -39.8% |
| COc1ccc(NC(=O)COC(=O)Cc2c(F)cccc2Cl)cc1 | -0.319% |
| O=C(CCCn1c(=O)[nH]c2cc(Cl)ccc2c1=O)NCCCN1CCN(c2ccc(F)cc2)CC1 | -64.9% |
| O=C(c1cc(-c2ccncc2)nc2ccccc12)N1CCN(c2ccccn2)CC1 | -63.5% |
| N#CC(c1ccccn1)c1ncc(C(F)(F)F)cc1Cl (stereo not drawn) | 23.5% |
| COc1ccc(S(=O)(=O)N2CCOCC2)cc1NC(=O)CSc1ccccc1 | -53.9% |
| CCOC(=O)c1sc(NC(=S)NC(=O)C2CCCC2)cc1C | 7.72% |
| CCN1CCN(c2cc(C)c3cc(NC(=S)N(CC)CC)ccc3n2)CC1 | -43.9% |
| COc1ccc(S(=O)(=O)N2CCCC(C(=O)Nc3ccc(NC(=O)c4ccccn4)cc3)C2)cc1 (stereo not drawn) | 4.17% |
| CCn1c(SCC(=O)c2ccc(Cl)cc2)nnc1-c1cccs1 | -10.8% |
| O=S(=O)(Nc1nc2ccccc2nc1NCC1CCCO1)c1ccc(F)cc1 (stereo not drawn) | -1.06% |
| CCCCCCCCCC(=O)N[C@H](CN1CCOCC1)[C@H](O)c1ccccc1.Cl | -16.6% |
| CC(=O)Oc1cc2c(cc1Cl)C(c1cccs1)CC1(CC(C)(C)NC(=S)N1)O2 (stereo not drawn) | 9.77% |
| CC(C(=O)N1CCC2(CC1)OCCO2)C1Sc2ccccc2NC1=O (stereo not drawn) | 6.9% |
| CCNC(=O)C1CC(=O)N(c2ccc(Br)cc2)C1 (stereo not drawn) | 2.64% |
| CN1/C(=C\C=Nc2ccc3ccccc3c2)C(C)(C)c2ccccc21 | -74.8% |
| C=C1C(=O)O[C@H]2C1CC[C@@](C)(O)C13C=CC(C)(C21)C1(C3)C(=O)O[C@@H]2C3C(C)=CCC3[C@](C)(O)C[C@H](OC(C)=O)C21 (stereo partly drawn) | 2.81% |
| Cc1sc2nc(CN3CCCC3)nc(Cl)c2c1C | -4.03% |

| Structure (SMILES) | hERG current change (%, negative = inhibition) at 10uM |
| --- | --- |
| Cc1ccccc1N1CCN(C2CCCN(C(=O)c3ocnc3C)C2)CC1 (stereo not drawn) | -16.9% |
| CSc1nnc(C(C)(C)C)c(=O)n1/N=C/c1ccc(Cl)cc1 | 0.0206% |
| Cc1ccc(CNC(=O)CSc2nc(C)cs2)cc1 | 15.4% |
| COc1ccc(CN2C(=O)COc3ccccc32)cc1 | 12% |
| COc1ccc(NC(=O)CN2CCCCC2)cc1.O=C(O)C(=O)O | 3.8% |
| Cc1ccc(OCCC(=O)Nc2ccc(F)c(F)c2)cc1 | -5.62% |
| CCC(=O)Oc1ccc(C(=O)Nc2ccccc2C(=O)NCC(C)C)cc1 | 15.6% |
| Cc1ccccc1Nc1nc(N)nc(-c2oc3ccccc3c2C)n1 | 4.69% |
| COCCN(Cc1ccccc1)C(=O)c1cccc(S(=O)(=O)N2CCCc3ccccc32)c1 | -21.2% |
| Cc1oc(-c2ccccc2F)nc1CS(=O)CC(=O)NCc1cccs1 (stereo not drawn) | -12% |
| COc1ccc(S(=O)(=O)N2CCC3(CC2)CC(=O)c2ccccc2O3)cc1 | -24.8% |
| COc1ccc(CN(Cc2cc3cc(OC)c(OC)cc3[nH]c2=O)C(=O)NC2CCCCC2)cc1 | 7.13% |
| CC1(C)CC(=O)C=C(NNC(=O)C2CCCCC2)C1 | 8.47% |
| Cc1ccc(S(=O)(=O)CCC(=O)OCC(=O)c2c(N)n(CC(C)C)c(=O)n(C)c2=O)cc1 | -27.9% |
| COc1ccc(CCNC(=O)C(=O)NCC2CCCN2S(=O)(=O)c2cccs2)cc1 (stereo not drawn) | -32.9% |
| CC(=O)c1ccc(NC(=O)CCc2nnc3ccc(NCc4ccco4)nn23)cc1 | 9.4% |
| Cc1cc(S(=O)(=O)N2CCOCC2)ccc1OCC(=O)Nc1ccc(F)cc1 | -18.9% |
| O=C(Nc1ccc(Cl)cc1)N1CCCN(Cc2ccccc2F)C1 | -26.3% |
| COC(=O)c1ccc(OC)c(CSc2nnc(COc3ccc(OC)cc3)o2)c1 | -27.1% |
| CCN(CC(=O)NCc1ccc(Cl)cc1)C(=O)Cc1ccccc1[N+](=O)[O-] | -63.4% |
| Cc1ccc(CN2CCN(Cc3nc4ccccc4nc3C)CC2CCO)cc1 (stereo not drawn) | -69.7% |
| CCN(CC)CCNC(=S)Nc1ccc2nc(N3CCCC3)cc(C)c2c1 | -8.93% |
| CCOC(=O)C1(Cc2ccccc2)CCCN(C2CCCC2)C1 (stereo not drawn) | -2.87% |

| Structure (SMILES) | hERG current change (%, negative = inhibition) at 10uM |
| --- | --- |
| COC(=O)/C=C1\SC(=NC(=O)c2cccc(Cl)c2)NC1=O | -79.5% |
| O=C(O)c1ccc(N/N=C/C2=C(N3CCOCC3)C(=C\c3ccccc3)/CC2)cc1 | 7.96% |
| CN(C)c1ccc(NC(=S)c2ccc3ccccc3n2)cc1 | 12.2% |
| COC(=O)c1cc2nc(-c3ccccc3)cc(C(F)(F)F)n2n1 | 19.7% |
| O=C(NCCCO)C(=O)Nc1cc2c3c(c1)CCN3C(=O)CC2 | 11.8% |
| Cc1onc(-c2ccccc2Cl)c1C(=O)Nc1ccc(S(=O)(=O)NCC2CCCO2)cc1 (stereo not drawn) | -10.5% |
| O=C(NCC1CCN(c2ccc(S(=O)(=O)N3CCOCC3)cc2)CC1)c1ccc(Cl)cc1 | -57.2% |
| COCCN(C(=S)Nc1cc(C)ccc1C)C(C)c1cccnc1 (stereo not drawn) | -25.4% |
| Cc1cccc(Cn2cccc2/C=C2/C(=N)N3C=CSC3=NC2=O)c1 | -1.72% |
| COc1ccc(NC(=O)c2ccc(-n3c(C)ccc3C)cc2)c(OC)c1 | -24.3% |
| O=C(CSc1nc2cc([N+](=O)[O-])ccc2n1-c1ccc(F)cc1)NC1CCS(=O)(=O)C1 (stereo not drawn) | -52.6% |
| COCCNC(=O)C1CC2Cn3c(nc4cc(Cl)c(Cl)cc43)C2N1C (stereo not drawn) | -26.5% |
| COc1cc(OC)c(NC(=O)CCNC(=O)Cn2ccc3ccccc3c2=O)cc1Cl | 7.45% |
| COC(=O)c1c(C)[nH]c(C(=O)/C=C/c2ccccc2)c1C | 1.52% |
| O=C(Oc1c(Cl)cc(Cl)c2ccccc12)N1CCCC1 | -25.9% |
| O=C(CSc1nnc(-c2cccnc2)n1Cc1ccco1)c1ccc(Cl)cc1 | -63.6% |
| CN(c1ccc(OCC(=O)OCC(=O)Nc2c(F)c(F)c(F)c(F)c2F)cc1)S(=O)(=O)c1ccc(F)cc1 | 8.61% |
| CCOc1cc(S(=O)(=O)NCCCn2ccnc2)ccc1Cl | -64% |
| O=C(c1ccccc1)c1ccc(OCC(O)CN2CCN(S(=O)(=O)N3CCCCC3)CC2)cc1 (stereo not drawn) | -73.5% |
| O=C(O)c1cc(-c2cccs2)[nH]n1 | 15.5% |
| O=C(COc1ccccc1)Nc1cccc(-c2nc3cc4ccccc4cc3[nH]2)c1 | -9.82% |
| Br.CCCCC1CC(CSC(=N)N)OC1=O (stereo not drawn) | -1.27% |
| Cc1cc(Nc2c(C)n(C)n(-c3ccccc3)c2=O)n2c(nc3cc(F)c(F)cc32)c1C#N | 19.2% |

| Structure (SMILES) | hERG current change (%, negative = inhibition) at 10uM |
| --- | --- |
| Clc1ccc(CN2CCCCCCC2)cc1 | -33.1% |
| COc1ccccc1NC(=O)Nc1cccc(C(=O)O)c1 | 17.5% |
| COc1ccc(OCC(=O)Nc2cccc(C(C)=O)c2)cc1 | -7.29% |
| Cc1cc(C)c(C(=O)OCCNC(=O)c2cccnc2)cc1C | -17.3% |
| CCC(C)NC(=O)c1cn(CC)c2ccc(S(=O)(=O)N(C)C)cc2c1=O (stereo not drawn) | 1.45% |
| COc1ccc2nc(NC(=O)Cn3cnc4ccccc4c3=O)sc2c1 | -4.49% |
| Cc1ccccc1C(=O)N1CCC(C(=O)Nc2ccc3c(c2)OCCO3)CC1 | 5.7% |
| CCOc1cc(C=C2C(=O)NC(=O)NC2=O)ccc1OS(=O)(=O)c1ccccc1 | -18% |
| Cn1c(SCCOc2ccc(Cl)cc2)nnc1-c1ccncc1 | -56.3% |
| COC(=O)Cn1c2nc3ccccc3nc2c2cccc(C)c21 | 9.86% |
| COc1ccccc1CNC(=O)C1CC2Cn3c(nc4cc(Cl)c(Cl)cc43)C2N1C (stereo not drawn) | -65.4% |
| CCCSc1nc2c(cnn2-c2ccc(F)cc2)c(=O)[nH]1 | 6.84% |
| O=C(Nc1ccnn1C1CCN(Cc2ccn[nH]2)CC1)c1ccccc1 | -18.2% |
| CCCCNC(=O)N1CCN(c2ncccn2)CC1 | 3.43% |
| CC(C(=O)Nc1ccccc1)N(C)Cc1cccs1 (stereo not drawn) | 8.67% |
| c1ccc(-c2cnnn2-c2ccccc2)cc1 | 12.7% |
| COC(=O)C1=C(C)N(Cc2ccccc2)C(=O)N[C@H]1c1ccc(Br)cc1 | -10.9% |
| Cc1nn(Cc2ccc(C(=O)N3N=C(C(F)F)CC3(O)C(F)F)cc2)c(C)c1[N+](=O)[O-] (stereo not drawn) | -62.9% |
| O=C(c1cccc(N2C(=O)C3C4C=CC(C4)C3C2=O)c1)N1CCN(c2ccccc2)CC1 (stereo not drawn) | -1.68% |
| NC(=O)C1CCN(C2CC(=O)N(Cc3cccs3)C2=O)CC1 (stereo not drawn) | 0.931% |
| O=c1cc(CN2CCN(C/C=C/c3ccccc3)CC2)c2cc(O)ccc2o1 | -77.5% |
